This is part of a sample that, as a whole, favours compounds with a hit. Of some 79,000 tested, about 15% had one in any assay. The source made the active and inactive calls. No stated cut-off is given here; in the data, active means growth inhibition above about 70%; inactive means the rest.
Legend:
[1] = NCI Yeast Anticancer Drug Screen. Data for the rad52 strain (AID 147);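 further: 0% = growth of vehicle-treated control cultures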; conditions: S. cerevisiae rad52 mutant growth inhibition, hits give high values
Procedure, shortened: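 Read-out: growth inhibition versus vehicle-treated controls. Cells were a DNA repair-deficient yeast strain treated with compounds.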

[2] = NCI Yeast Anticancer Drug Screen. Data for the wt1 strain (AID 149);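 further: 0% = growth of vehicle-treated wt1 cultures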; conditions: S. cerevisiae wt1 strain (SPY 50644) growth inhibition, hits give high values
Procedure, shortened: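 Measured: growth of wt1 yeast under compound versus vehicle treatment, reported as inhibition.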

[3] = NCI Yeast Anticancer Drug Screen. Data for the rad50EPP+ strain (AID 151);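 further: 0% = growth of vehicle-treated control cultures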; conditions: S. cerevisiae rad50 mutant strain, hits give high values
Procedure, shortened: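 Growth inhibition read against vehicle controls in rad50EPP+ yeast, a strain altered in DNA damage repair, after compound exposure.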

[4] = NCI Yeast Anticancer Drug Screen. Data for the mgt1 strain (AID 153); conditions: S. cerevisiae mgt1 mutant growth inhibition, hits give high values
Procedure, shortened: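 mgt1 yeast grown with test compound; read-out is growth inhibition versus vehicle-treated cultures.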

[5] = NCI Yeast Anticancer Drug Screen. Data for the rad50 strain (AID 155);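 further: 0% = growth of vehicle-only cultures of the same strain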; conditions: S. cerevisiae rad50 strain growth inhibition, hits give high values
Procedure, shortened: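 Growth of the mutant yeast was measured after compound exposure and referenced to vehicle-treated cultures.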

[6] = NCI Yeast Anticancer Drug Screen. Data for the mec2-1 strain (AID 157); conditions: S. cerevisiae mec2-1 strain, hits give high values
Procedure, shortened: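 Yeast mec2-1 mutant treated with compound. Readout: growth inhibition vs vehicle controls.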

[7] = NCI Yeast Anticancer Drug Screen. Data for the rad14 strain (AID 159);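 further: 0% = growth of vehicle-treated control cultures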; conditions: S. cerevisiae rad14 strain growth inhibition, hits give high values
Procedure, shortened: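 Here, inhibition of yeast growth was measured after compound exposure, using a strain with a genetic defect in DNA damage repair and vehicle-treated cultures as the reference.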

[8] = NCI Yeast Anticancer Drug Screen. Data for the sgs1 mgt1 strain (AID 161);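 further: 0% = growth of cultures given vehicle only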; conditions: S. cerevisiae sgs1 mgt1 strain, hits give high values
Procedure, shortened: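 Read-out: growth inhibition vs vehicle controls. Cells: mutant yeast strain deficient in DNA damage repair.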

[9] = NCI Yeast Anticancer Drug Screen. Data for the CLN2oe strain (AID 163);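 further: 0% = growth of vehicle-only control cultures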; conditions: S. cerevisiae CLN2oe strain, hits give high values
Procedure, shortened: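 Read-out: yeast growth inhibition, expressed relative to vehicle-only controls. The strain bears an engineered cell-cycle alteration.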

[10] = NCI Yeast Anticancer Drug Screen. Data for the cln2 rad14 strain (AID 165);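 further: 0% = growth equal to vehicle treated cultures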; conditions: S. cerevisiae cln2 rad14 strain, hits give high values
Procedure, shortened: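 cln2 rad14 yeast strain; compound exposure; growth inhibition read vs vehicle controls.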

[11] = NCI Yeast Anticancer Drug Screen. Data for the bub3 strain (AID 167); conditions: S. cerevisiae bub3 mutant strain, hits give high values
Procedure, shortened: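 Whole-cell yeast assay. The mutant strain was incubated with compounds, and growth inhibition was determined by comparison with vehicle-treated cells.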

[12] = NCI Yeast Anticancer Drug Screen. Data for the wt2 strain (AID 169);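 further: 0% = growth of vehicle-treated yeast cultures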; conditions: S. cerevisiae wt2 strain growth inhibition, hits give high values
Procedure, shortened: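 Read-out: growth inhibition versus vehicle-treated control cultures after compound exposure of the yeast strain.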

[13] = NCI Yeast Anticancer Drug Screen. Data for the mlh1 strain (AID 171);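 further: 0% = growth of vehicle-treated control cultures of the same strain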; conditions: S. cerevisiae mlh1 strain growth inhibition, hits give high values
Procedure, shortened: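 Read-out: growth inhibition versus vehicle controls. Strain: engineered yeast with a defined DNA repair or cell cycle defect, compound-treated.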

[14] = NCI Yeast Anticancer Drug Screen. Data for the sgs1 strain (AID 173);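 further: 0% = growth of vehicle-only control cultures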; conditions: S. cerevisiae sgs1 mutant, hits give high values
Procedure, shortened: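 Read-out: yeast growth inhibition relative to vehicle controls, following compound exposure of a strain with a defined DNA repair/cell cycle alteration.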

[15] = NCI Yeast Anticancer Drug Screen. Data for the mlh1 rad18 strain (AID 175); conditions: S. cerevisiae mlh1 rad18 strain growth inhibition, hits give high values
Procedure, shortened: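 Yeast w/ defined DNA-repair lesions; compound exposure; growth vs vehicle controls → % inhibition.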

[16] = NCI Yeast Anticancer Drug Screen. Data for the rad18 strain (AID 177); conditions: S. cerevisiae rad18 mutant growth inhibition, hits give high values
Procedure, shortened: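 Readout: growth inhibition vs vehicle controls. Cells: genetically altered yeast strain, DNA repair defect.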

[17] = at 5.0 µM (retest, dose inferred, filed as 0.5)
[18] = at 50.0 µM (retest, dose inferred, filed as 5.0)

Measured: growth inhibition

CC(C)/C(Cl)=N\OC(=O)Nc1ccc(F)cc1F
inactive: [1]; at 1.2 µM 1% | [1]; at 3.7 µM 7% | [1]; at 11.0 µM 15% | [1]; at 33.0 µM 28% | [2]; at 1.2 µM 2% | [2]; at 3.7 µM 1% | [2]; at 11.0 µM -2% | [2]; at 33.0 µM -1% | [2]; at 100.0 µM 6% | [3]; at 1.2 µM 7% | [3]; at 3.7 µM 13% | [3]; at 11.0 µM 25% | [3]; at 33.0 µM 54% | [4]; at 1.2 µM 3% | [4]; at 3.7 µM 1% | [4]; at 11.0 µM 4% | [4]; at 33.0 µM 13% | [5]; at 1.2 µM 2% | [5]; at 3.7 µM 8% | [5]; [17] 2% | [5]; at 11.0 µM 15% | [5]; at 33.0 µM 32% | [5]; at 50.0 µM 6.55% | [6]; at 1.2 µM 5% | [6]; at 3.7 µM 9% | [6]; [17] 4% | [6]; at 11.0 µM 13% | [6]; at 33.0 µM 28% | [7]; at 1.2 µM 0% | [7]; at 3.7 µM 3% | [7]; at 11.0 µM 9% | [7]; at 33.0 µM 17% | [7]; at 100.0 µM 37% | [8]; [17] -12% | [8]; [18] 69% | [9]; at 1.2 µM 7% | [9]; at 3.7 µM 11% | [9]; at 11.0 µM 12% | [9]; at 33.0 µM 12% | [9]; at 100.0 µM 24% | [10]; [17] -1% | [10]; [18] 38% | [10]; at 50.0 µM 44.8% | [11]; at 1.2 µM 23% | [11]; at 3.7 µM 38% | [11]; [17] 27% | [12]; at 1.2 µM 0% | [12]; at 3.7 µM 0% | [12]; at 11.0 µM 2% | [12]; at 33.0 µM 12% | [12]; at 100.0 µM 63% | [13]; at 1.2 µM 0% | [13]; at 3.7 µM 6% | [13]; at 11.0 µM 9% | [13]; at 33.0 µM 16% | [13]; at 100.0 µM 53% | [14]; at 1.2 µM -1% | [14]; at 3.7 µM 0% | [14]; at 11.0 µM 4% | [14]; at 33.0 µM 27% | [15]; [17] -29% | [15]; [18] 69% | [15]; at 50.0 µM 58% | [16]; at 1.2 µM -3% | [16]; at 3.7 µM -1% | [16]; at 11.0 µM 4% | [16]; at 33.0 µM 17%
active: [1]; at 100.0 µM 75% | [3]; at 100.0 µM 85% | [4]; at 100.0 µM 96% | [5]; [18] 78% | [5]; at 100.0 µM 80% | [6]; [18] 83% | [6]; at 50.0 µM 72.4% | [6]; at 100.0 µM 95% | [8]; at 50.0 µM 70.8% | [11]; at 11.0 µM 70% | [11]; at 33.0 µM 90% | [11]; [18] 97% | [11]; at 50.0 µM 82.1% | [11]; at 100.0 µM 98% | [14]; at 100.0 µM 83% | [16]; at 100.0 µM 79%

O=C(/C=C(/c1ccccc1)N1CCCCC1)c1ccccc1
active: [1]; at 100.0 µM 98% | [2]; at 100.0 µM 94% | [4]; at 100.0 µM 87% | [5]; [18] 92% | [5]; at 50.0 µM 90.3% | [5]; at 100.0 µM 97% | [6]; [18] 84% | [6]; at 100.0 µM 82% | [7]; at 100.0 µM 98% | [8]; [18] 94% | [8]; at 50.0 µM 82.1% | [9]; at 100.0 µM 97% | [10]; [18] 79% | [11]; [18] 99% | [11]; at 100.0 µM 94% | [12]; at 100.0 µM 95% | [13]; at 100.0 µM 96% | [14]; at 100.0 µM 97% | [15]; [18] 99% | [15]; at 50.0 µM 89.3% | [16]; at 100.0 µM 97%
inactive: [1]; at 1.2 µM 0% | [1]; at 3.7 µM 3% | [1]; at 11.0 µM 5% | [1]; at 33.0 µM 13% | [2]; at 1.2 µM -1% | [2]; at 3.7 µM 4% | [2]; at 11.0 µM 1% | [2]; at 33.0 µM 9% | [3]; at 1.2 µM 3% | [3]; at 3.7 µM 16% | [3]; at 11.0 µM 42% | [3]; at 33.0 µM 43% | [3]; at 100.0 µM 31% | [4]; at 1.2 µM -3% | [4]; at 3.7 µM -2% | [4]; at 11.0 µM 0% | [4]; at 33.0 µM 10% | [5]; at 1.2 µM -1% | [5]; at 3.7 µM -1% | [5]; [17] 0% | [5]; at 11.0 µM 5% | [5]; at 33.0 µM 11% | [6]; at 1.2 µM -4% | [6]; at 3.7 µM -5% | [6]; [17] -12% | [6]; at 11.0 µM -3% | [6]; at 33.0 µM 7% | [6]; at 50.0 µM 53% | [7]; at 1.2 µM 3% | [7]; at 3.7 µM 6% | [7]; at 11.0 µM 9% | [7]; at 33.0 µM 30% | [8]; [17] 44% | [9]; at 1.2 µM -6% | [9]; at 3.7 µM -7% | [9]; at 11.0 µM -3% | [9]; at 33.0 µM -4% | [10]; [17] 14% | [10]; at 50.0 µM 46% | [11]; at 1.2 µM 2% | [11]; at 3.7 µM 3% | [11]; [17] 34% | [11]; at 11.0 µM 7% | [11]; at 33.0 µM 19% | [11]; at 50.0 µM 54.8% | [12]; at 1.2 µM -1% | [12]; at 3.7 µM 1% | [12]; at 11.0 µM 1% | [12]; at 33.0 µM 15% | [13]; at 1.2 µM -4% | [13]; at 3.7 µM -1% | [13]; at 11.0 µM -3% | [13]; at 33.0 µM 5% | [14]; at 1.2 µM -1% | [14]; at 3.7 µM -1% | [14]; at 11.0 µM 3% | [14]; at 33.0 µM 20% | [15]; [17] 55% | [16]; at 1.2 µM -2% | [16]; at 3.7 µM 1% | [16]; at 11.0 µM 3% | [16]; at 33.0 µM 9%

From PubChem BioAssay (NCI)
